Results: PubChem BioAssay AID504582 (Broad Institute, 2011)
Hit rate of the full screen: of about 340,000 compounds, about 2,300 (0.68%) were called active. The full list was thinned out, with actives kept by preference. Unmarked numbers belong to inactive results. Rule as the data show it: active = growth rescue above about 28% (passing the limit was not always enough); inconclusive = no clear call, values can overlap the other calls.

experiment: rescue of yeast from PfHsp40 toxicity, primary screen, S. cerevisiae, ATP luminescence (AID 504582);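 also: yeast W303a lacking pdr1 and pdr3 grown in galactose medium; growth measured after three days at 30 °C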; conditions: S. cerevisiae expressing PfHsp40, growth rescue, at 12.5 µM, stronger effect = higher value

Compared with CCOc1ccc(S(=O)(=O)n2ccnc2)c2ccccc12, CCOc1ccccc1NC(=O)C1CCCN(S(=O)(=O)c2ccccc2)C1 (configuration not stated) is higher in growth rescue: -0.0665% for the first, 0.502% for the second.

Going from COc1cccc(NC(=O)C2CCCN2C(=O)OCc2ccccc2)c1 (configuration not stated) to COc1ccc(NC(=O)N2CCCC2C(=O)NCc2ccccc2Cl)cc1 (configuration not stated), the growth rescue falls from 0.607% to -2.16%.

First: COc1ccc(OC)c(C(=O)c2ccc(C(=O)N3CCN(Cc4csc(C)n4)CC3)cc2)c1
Second: COc1ccc(C(=O)COC(=O)COc2ccc(C)c(C)c2)cc1
The growth rescue of the first is lower: -1.18% for the first, 0.0365% for the second.

First: O=C(Cn1nnc(-c2ccccc2)n1)N/N=C/c1ccc(-c2ccc(Cl)cc2)o1
Second: Cc1ccccc1-c1n[nH]c(=S)n1/N=C/c1ccc(-c2ccccc2Br)o1
The growth rescue of the first is lower: -1.63% for the first, 0.454% for the second.

First: O=C(NCc1ccco1)C1CCCN(S(=O)(=O)c2cnc[nH]2)C1 (configuration not stated)
Second: COc1cccc(CNC(=O)C2CCCN(S(=O)(=O)N3CC(C)CC(C)C3)C2)c1 (configuration not stated)
The growth rescue of the first is higher: 0.411% for the first, 0.206% for the second.

Compared with COc1cc(/C=N/O)cc(Br)c1OS(=O)(=O)c1ccc(C)cc1, COC(=O)c1cccc([N+](=O)[O-])c1CS(=O)(=O)c1ccc(C)cc1 is lower in growth rescue: -0.295% for the first, -1.34% for the second.

Compared with COc1cc(C(=O)NCc2ccncc2)cc(Br)c1OCc1ccccc1, COc1cc(OC)nc(N/N=C(\c2ccccc2)c2ccncc2)n1 is lower in growth rescue: 1.27% for the first, 0.409% for the second.

Going from Cc1cccc(N2C(=O)c3ccc(C(=O)Nc4cccc(C(=O)O)c4)cc3C2=O)c1 to COc1ccc(OC)c(NC(=O)c2ccc3c(c2)C(=O)N(c2ccc(OC(C)=O)cc2)C3=O)c1, the growth rescue falls from -0.247% to -0.414%.

Compared with CCc1ccc(C(=O)NNC(=O)C2CCN(c3ncnc4sc(C)c(C)c34)CC2)cc1, COc1ccc(CNC(=O)C2CCN(C(=O)c3ccco3)CC2)cc1 is lower in growth rescue: 4.88% for the first, 0.344% for the second.

Going from O=S(=O)(c1ccc(Br)cc1)n1ccc2ccccc21 to O=C(Nc1ccc2ccccc2c1)/C(=C/c1cccc(Br)c1)NC(=O)c1ccco1, the growth rescue falls from 17.1% to 1.72%.

Going from CCCC(C)C(=O)OCC(=O)Nc1c(Br)cc(C)cc1Br (configuration not stated) to CC(C)CNC(=O)COC(=O)/C=C/c1ccccc1[N+](=O)[O-], the growth rescue falls from 1.14% to -0.287%.

First: COc1ccc(OCc2ccc(-c3nc4ccccc4c(=O)n3N)o2)cc1
Second: COc1ccc(NC(=O)CSc2nc3ccccc3c(=O)n2C)cc1
The growth rescue of the first is higher: 0.704% for the first, -2.46% for the second.

First: COc1cccc(C(O)c2nc3ccccc3n2C)c1 (configuration not stated)
Second: COc1cccc(Oc2ccc(N)cc2)c1
The growth rescue of the first is lower: -0.645% for the first, 1.74% for the second.

Going from Clc1ccccc1-c1cc(COc2ccc3ccccc3c2)no1 to CCOc1ccc(-c2nc(N)ncc2-c2ccccc2OC)c(O)c1, the growth rescue rises from -0.819% to 1.96%.

Compared with Cc1no[n+]([O-])c1COc1ccccc1/C=C1\NC(=S)NC1=O, COc1ccccc1/C=C1\SC(=O)N(CCC(=O)N(C)C2CCS(=O)(=O)C2)C1=O (configuration not stated) is lower in growth rescue: 0.211% for the first, -0.442% for the second.

Going from Cc1[nH]c2c(C(=O)N3CCCC(CCC(=O)NCc4ccccc4F)C3)cccc2c1C (configuration not stated) to O=C(NCCN1CCOCC1)c1cc(Sc2cccc(Cl)c2)nc2ccccc12, the growth rescue rises from 1.34% to 1.79%.

Going from O=C(c1cn(-c2ccccc2)nc1-c1cccnc1)N1CCN(S(=O)(=O)c2ccccc2F)CC1 to O=C(Cn1cnc2c(nnn2-c2ccccc2)c1=O)N1CCC(Cc2ccccc2)CC1, the growth rescue rises from -0.533% to -0.205%.

Going from O=[N+]([O-])/C=C1\CCCCCN1 to Cc1ccc2[nH]c(C)c(CCNC(=O)NC3CCCCC3)c2c1, the growth rescue falls from 0.302% to -0.354%.

Compared with NS(=O)(=O)c1ccc(CNC(=S)NC(=O)c2ccco2)cc1, Cc1ccc(OCC(=O)NNC(=S)NCc2ccccc2)cc1 is lower in growth rescue: 0.284% for the first, -0.289% for the second.

First: O=C(Nc1ccc2ccccc2c1)/C(=C\c1ccc2c(c1)OCO2)NC(=O)c1ccco1
Second: Cc1ccc(NC(=O)NC(=O)N(C2CCCCC2)S(=O)(=O)c2ccccc2)cc1
The growth rescue of the first is higher: 0.409% for the first, -1.71% for the second.

First: COc1ccc(S(=O)(=O)n2nc(C)c(S(=O)(=O)N3CCOCC3)c2C)cc1
Second: COc1ccc2c(c1)CCc1c(C(=O)N3CCCC3)noc1-2
The growth rescue of the first is lower: 0.381% for the first, 0.772% for the second.

Compared with CCc1ccc(OCC(=O)OCC(=O)c2c(N)n(C)c(=O)n(C)c2=O)cc1, CCOC(=O)C(C)Oc1cccc2c(=O)n(CC(=O)NCCc3ccc(OC)c(OC)c3)ccc12 (configuration not stated) is lower in growth rescue: 1.51% for the first, 0.594% for the second.

First: FC(F)(F)c1ccnc(Oc2ccc(C3=NCCS3)cc2)c1
Second: CC(C)(C)c1ccc(OC2=CS(=O)(=O)c3ccccc32)cc1
The growth rescue of the first is lower: 4.54% for the first, 6.99% for the second.

First: C#CCNc1nc(C(C)C)nc2c1nnn2Cc1ccccc1F
Second: CC(C)Cn1c(SCC(=O)Nc2ccc(Cl)cc2F)nc(O)cc1=O
The growth rescue of the first is lower: -0.851% for the first, 1.12% for the second.

Compared with CSc1sc(C(=O)NC(=O)NCc2cccnc2)c(C)c1-c1ccon1, Cc1cc(NC(=O)CSc2nc(=O)cc(N)n2-c2ccc(F)cc2)no1 is lower in growth rescue: -0.426% for the first, -0.428% for the second.

Going from CCOC(=O)C1CCN(Cc2coc3ccc(Cl)cc3c2=O)CC1 to CCN(CC)C(=O)COc1coc(CN2CCN(Cc3ccccc3)CC2)cc1=O, the growth rescue falls from -0.75% to -0.869%.

Compared with O=C1/C(=C/c2coc3ccc(O)cc3c2=O)SC(=S)N1c1ccccc1, COc1cccc(-n2c(SCC(=O)c3c[nH]c4ccccc34)nc3ccccc3c2=O)c1 is lower in growth rescue: -0.334% for the first, -1.82% for the second.

Compared with COc1ccccc1C(=O)Nc1ccc(OCc2nnc3c4ccccc4c(C)nn23)cc1, COc1ccc(Oc2cn[nH]c2-c2ccc(OC)cc2O)cc1 is higher in growth rescue: 1.5% for the first, 10.8% for the second.

First: C/C(=N/Nc1nc(-c2ccccc2)c(CC(=O)O)s1)c1ccccc1
Second: CCOc1ccc(C(CC(=O)O)NC(=O)Cc2ccccc2)cc1OC (configuration not stated)
The growth rescue of the first is lower: -0.261% for the first, -0.249% for the second.

First: CCOc1cc(/C=C(/C#N)c2ccc(Cl)cc2)cc(Cl)c1OCC(=O)O
Second: C[C@H](NC(=O)c1ccccc1Cl)C(=O)OCCOc1cccc(Cl)c1
The growth rescue of the first is lower: -0.745% for the first, 4.16% for the second.

Going from CSCCC(NC(=O)c1ccccc1)C(=O)N1CCN(Cc2ccc(Cl)cc2)CC1 (configuration not stated) to Cn1c(CCc2ccccc2)nnc1SCC(N)=O, the growth rescue falls from 0.474% to 0.061%.

Going from O=C(/C=C/c1cccc([N+](=O)[O-])c1)OCC(=O)N1CCOCC1 to COc1cccc2c(=O)n(CC(=O)N3CCCCCC3)ccc12, the growth rescue rises from -0.951% to -0.593%.

Going from COC(=O)C1=C(NC(=O)C(C)(C)C)CCS1 to CC(=O)Nc1ccc(S(=O)(=O)NCC(=O)OCC(=O)c2ccc[nH]2)cc1, the growth rescue rises from -1.07% to -1.02%.

Going from CCC/C(=N\O)c1c[nH]c2ccccc12 to O=C1C(C=NCC2CCCO2)=C(O)c2ccccc21 (configuration not stated), the growth rescue rises from 0.247% to 0.444%.

Compared with Cc1cc(C(=O)CC#N)c(C)n1CC(F)(F)F, Cc1ccsc1/C=N/n1c(=S)[nH]nc(C)c1=O is lower in growth rescue: 0.147% for the first, -0.774% for the second.

Compared with COc1ccc(CCNS(=O)(=O)c2cccc3cccnc23)cc1OC, CCCc1nc2scc(-c3ccc(C)cc3)c2c(=O)n1N is higher in growth rescue: 0.122% for the first, 0.943% for the second.

Compared with O=C(O)CCCCOn1ccnc1, CCOC(=O)C(C)n1cnc2scc(-c3ccc(C)c(C)c3)c2c1=O (configuration not stated) is higher in growth rescue: -2.14% for the first, 4.82% for the second.

Going from O=C(c1noc2c1CCCC2)N1CCc2ccccc2C1 to CCn1cnc2scc(-c3ccc(C)c(C)c3)c2c1=O, the growth rescue rises from -0.161% to 1.65%.

Work on CC(=O)C(C)n1cnc2scc(-c3ccc(C)cc3)c2c1=O (configuration not stated) yielded a growth rescue of 0.285%.

For CN(C)C(=O)CCC(=O)N1CCCCC1C(=O)Nc1ccc(Oc2ccccc2F)cc1 (configuration not stated), the growth rescue was 141% (active).
For COc1cc(/C=N/O)cc(Br)c1OCc1cccc(Cl)c1, the growth rescue was 157% (active).
With CC(=O)Oc1ccc(C)cc1N1C(=O)c2ccc(C(=O)O)cc2C1=O the growth rescue was 103% (active).
With COc1ccc(-c2nc3ccccc3c(=O)n2CCc2ccc(O)cc2)cc1 the growth rescue was 31.2% (active).
In the case of CCCCCC(O)c1cccc(OCc2ccc3ccccc3n2)c1 (configuration not stated), the growth rescue is reported as 57.6% (active).
For CCCc1ccc(OCC(=O)NNC(=S)NC(=O)c2ccco2)cc1, the growth rescue was 58% (active).
For CC(Oc1ccc2ccccc2c1)C(=O)NNC(=S)NC(=O)c1ccco1 (configuration not stated), the growth rescue was 58.8% (active).
With O=c1c(/C=N/O)coc2ccc(Cl)cc12 the growth rescue was 412% (active).
With c1ccc(C(=NNc2nc3ccccc3s2)c2ccccn2)cc1 the growth rescue was 223% (active).
With O=C(/C=C/c1ccccc1[N+](=O)[O-])OCC(=O)N1CCCC1 the growth rescue was 48.9% (active).
With COc1ccc(/C=C(\C#N)c2c[nH]c3ccccc23)cc1 the growth rescue was 509% (active).
For COc1cc(C)ccc1OCC(=O)OCC(=O)c1ccc[nH]1, the growth rescue was 62.4% (active).
In the case of CC(C)(C)c1ccc(Oc2ccc(N)cc2)cc1, the growth rescue is reported as 346% (active).
In the case of CCOc1ccccc1Oc1cn[nH]c1-c1ccc(OC)cc1O, the growth rescue is reported as 125% (active).
With CCCCC(=O)NC(c1ccc(OC)c(OC)c1)c1ccc2cccnc2c1O (configuration not stated) the growth rescue was 222% (active).
For CCOC(=O)C(C)Oc1cccc2c(=O)n(CC(=O)N3CCc4ccccc43)ccc12 (configuration not stated), the growth rescue was 92.2% (active).
For COc1ccc2c(c1)CCc1c(C(=O)N3CCc4ccccc4C3)noc1-2, the growth rescue was 182% (active).
In the case of S=c1[nH]nc(-c2ccco2)n1/N=C/c1ccc(Br)s1, the growth rescue is reported as 152% (active).
With CCC(C(=O)OC)n1cnc2scc(-c3ccc(C)cc3)c2c1=O (configuration not stated) the growth rescue was 49.2% (active).
In the case of COC(=O)Cn1cnc2scc(-c3ccc(C)c(C)c3)c2c1=O, the growth rescue is reported as 151% (active).
